Screens from PubChem BioAssay.
TLR4-MyD88 BLA = inhibitors of TLR4-MyD88 association in cells, primary screen, cell-based, HeLa CL3-4, BLA complementation, FRET ratio | Toll-like receptor 4 (Homo sapiens) + Myeloid differentiation primary response protein … | inhibition, % at 8.4 µM | 0.18% of 200,000 active | HeLa CL3-4 TLR4/MyD88 BLA complementation; in the data active = inhibition above about 25%
GRK2 inh = compounds blocking aptamer binding on GRK2 – biochemical, human GRK2, bead flow cytometry, HTS, primary screen | Beta-adrenergic receptor kinase 1 (Homo sapiens), P25098 | FAM-aptamer displacement from GRK2 | inhibition of aptamer binding, % at 10 µM | 0.59% of 330,000 active;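 active = inhibition of aptamer binding above 40%, roughly 3 SD of noise, on plates passing a quality check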;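 also: median bead fluorescence of bound FAM aptamer so fluorescent compounds give negative values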
NOD2 RIPK2 PPI = NOD2-RIPK2 binding disruptors in cells, primary screen, fluorescence, CHO cells, BLA complementation; Receptor-interacting serine/threonine-protein kinase 2 (Homo sapiens), O43353; CCF4 ratio; inhibition, % at 4.98 µM; 0.38% of 360,000 active; in the data active = inhibition above about 21%
Target sequence (O43353 whole entry, looked up): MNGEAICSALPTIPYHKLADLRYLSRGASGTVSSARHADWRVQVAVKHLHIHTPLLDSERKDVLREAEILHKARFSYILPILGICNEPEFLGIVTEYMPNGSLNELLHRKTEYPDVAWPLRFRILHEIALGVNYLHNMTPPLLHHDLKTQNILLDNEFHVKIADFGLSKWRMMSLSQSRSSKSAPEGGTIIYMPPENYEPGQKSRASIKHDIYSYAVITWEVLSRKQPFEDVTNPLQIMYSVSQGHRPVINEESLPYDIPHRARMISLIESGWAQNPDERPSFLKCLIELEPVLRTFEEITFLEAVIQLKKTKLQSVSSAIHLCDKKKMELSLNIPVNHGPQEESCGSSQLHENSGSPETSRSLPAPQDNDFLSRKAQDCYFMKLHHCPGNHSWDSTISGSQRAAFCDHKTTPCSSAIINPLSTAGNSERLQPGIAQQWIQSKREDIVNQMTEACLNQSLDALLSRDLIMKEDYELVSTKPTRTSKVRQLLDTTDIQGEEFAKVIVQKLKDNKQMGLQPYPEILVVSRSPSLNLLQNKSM
TMEM16A inh = TMEM16A chloride channel inhibitors, primary screen, cell-based, HTS. Anoctamin-1 (Mus musculus), Q8BHY3. HEK293 TMEM16A/YFP iodide influx fluorescence, ionomycin. normalized B-score (activity score, 25-100; higher = stronger inhibition) at 10 µM. 1.2% of 310,000 active. AID 588511, 2011;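 active = ratio plate-corrected score three or more library SD toward inhibition, starting fluorescence score within five deviations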;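 also: score derived from kinetic fluorescence span divided by baseline fluorescence per well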
TLR9-MyD88 block = inhibitors of TLR9-MyD88 association in cells, primary screen, cell-based, CHO, BLA complementation, fluorescence; Toll-like receptor 9 (Homo sapiens) + Myeloid differentiation primary response protein …; CCF4 FRET ratio; inhibition, % at 4.98 µM; 0.21% of 340,000 active; AID 504734, 2011;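 active = inhibition above the mean over all tested compounds plus 3 SD, cut at about 21% in these data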
TMEM16A act = TMEM16A chloride channel activators or potentiators, primary screen, cell-based, HTS | AID 623877, 2012 | HEK293 TMEM16A/YFP-H148Q/I152L, iodide quench fluorescence; active compounds read low | B-score at 10 µM | 0.3% of 340,000 active | Anoctamin-1 (Mus musculus), Q8BHY3;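 active = fluorescence-ratio B-score plate-corrected deviation score at least 3 library SD below zero, with starting fluorescence score within 5 deviations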;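 also: channel opened by trigger with iodide after compound preincubation; score built on the fluorescence ratio of max minus min over baseline; more negative score means more quench and so TMEM16A activation or potentiation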
TMEM16A reconf = TMEM16A chloride channel inhibitors, confirmation, cell-based, re-confirmation; shares compounds with TMEM16A inh; HEK293 TMEM16A/YFP-H148Q, iodide quench fluorescence; ionomycin added to raise cell calcium; inhibition, % at 10 µM; 39% of 2,300 active; AID 652189, 2013;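 active = mean duplicate percent inhibition, scaled so buffer wells are 0 and the reference blocker 100, over three buffer SD above buffer mean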
HEK293 Ca mobil = calcium mobilization in TMEM16A/YFP HEK293 cells, confirmation, counter-screen for TMEM16A inhibitor project; 2% of 2,300 active; Fluo4 calcium mobilization; calcium response (% of ionomycin), % at 10 µM; shares compounds with TMEM16A inh;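 active = duplicate-averaged calcium signal over 20% of the ionomycin maximum, relative to buffer baseline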;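 also: each well's signal is peak minus trough fluorescence divided by its pre-addition baseline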
YFP-HEK293 quench = iodide YFP quench changes in parental YFP-HEK293, counter-screen for TMEM16A inhibitor project, cell-based; 2,300 tested, under 10 active; ionomycin; AID 652233, 2013; shares compounds with TMEM16A inh; YFP ratio F(max-min)/F0 at 10 µM;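 active = yellow fluorescent protein signal ratio exceeding the buffer control mean by over 5 SD of those controls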;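 also: ratio is mean of duplicate wells from kinetic YFP trace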
ClC-1 rat inh = ClC-1 chloride channel inhibition, selectivity assay for TMEM16A inhibitor project, cell-based, voltage-dependent ClC-1; shares compounds with TMEM16A inh; ratio percent, % at 10 µM; 2,300 tested, under 10 active; CHO ClC-1-YFP, iodide influx fluorescence quench; iodide control reads 0, buffer control 100; AID 652236, 2013;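 active = duplicate-mean ratio percent above the mean of iodide-only control wells, which defines zero, plus 5 of their SD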;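 also: higher percent means stronger block of ClC-1 iodide influx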
Of the large screens only hits and unclear results are named; the others gave an inactive call (follow-up assays come after a bar, where shown). In the library only some 2.2% were active in any assay of this set; here they are far more common.

CCN(CC)CCNC1=NCCn2c1cc1cc(OC)ccc12	TMEM16A inh 25 | TMEM16A reconf inactive | HEK293 Ca mobil inactive | YFP-HEK293 quench inactive | ClC-1 rat inh inactive
O=C(Nc1ccc(-c2nc3ccccc3[nH]2)cc1)c1ccco1	none
CNC(=O)COC(=O)/C=C/c1cn(-c2ccccc2)nc1-c1ccc2c(c1)OCCO2	none
O=C(c1nc2ccccn2c1CNCC1OCCc2ccccc21)N1CCOCC1 (centres undefined)	none
N#Cc1c(N)nc2c(c1-c1ccc(F)cc1)c(=O)nc1sccn12	none
Cc1ccc(S(=O)(=O)Nc2ccc3nc(C)sc3c2)cc1	TMEM16A inh 25 | TMEM16A reconf inactive | HEK293 Ca mobil inactive | YFP-HEK293 quench inactive | ClC-1 rat inh inactive
CC1(C)C(=O)OC(C(=O)c2ccccc2)C(C)(C)C1=O (centres undefined)	none
COC(=O)CCCCCN1C(=O)NC(C2CC2)C(C(=O)OCc2ccccc2)=C1C (centres undefined)	TMEM16A inh 25 (no result: TLR4-MyD88 BLA) | TMEM16A reconf inactive | HEK293 Ca mobil inactive | YFP-HEK293 quench inactive | ClC-1 rat inh inactive
N#Cc1ccc(C(C(=O)Nc2ccc3c(c2)OCCO3)n2c(=O)c(-c3ccco3)nc3ccccc32)cc1 (centres undefined)	none (no result: TLR4-MyD88 BLA, GRK2 inh, TMEM16A inh, TLR9-MyD88 block, TMEM16A act)
CCc1c(C)c(C#N)c2[nH]c3ccccc3n2c1=S	TMEM16A inh 100 (no result: TLR4-MyD88 BLA) | TMEM16A reconf 33.5% | HEK293 Ca mobil inactive | YFP-HEK293 quench inactive | ClC-1 rat inh inactive
COc1cc(C)c(C(=O)Oc2cc(C)c(C(=O)O)c(O)c2)c(O)c1	TMEM16A inh 100 (no result: TLR4-MyD88 BLA) | TMEM16A reconf 18% | HEK293 Ca mobil inactive | YFP-HEK293 quench inactive | ClC-1 rat inh inactive
COc1ccc(C(C)=O)cc1CSc1nc2ccccc2c(=O)n1-c1ccccc1	none
O=S(=O)(Nc1nc2ccccc2nc1Cl)c1ccc2ccccc2c1	TMEM16A inh 100 | TMEM16A reconf 28.5% | HEK293 Ca mobil inactive | YFP-HEK293 quench inactive | ClC-1 rat inh inactive
S=C(Nc1ccc(Oc2ccccc2)cc1)NC1CCCC1	none
Cc1ccc(NC(=O)CN(C)C(=O)Nc2ccc(C)cc2)cc1	none (no result: TLR4-MyD88 BLA)
CC(NC(=S)Nc1ccc(S(=O)(=O)N2CCOCC2)cc1)C1CC2CCC1C2 (centres undefined)	TMEM16A inh 25 | TMEM16A reconf inactive | HEK293 Ca mobil inactive | YFP-HEK293 quench inactive | ClC-1 rat inh inactive
CC1([N+](=O)[O-])COC2(CCCCC2)OC1	none (no result: TLR4-MyD88 BLA, GRK2 inh, TMEM16A inh)
NC(=O)c1c(N)[nH]c(C(=O)c2ccccc2)c1-c1ccccc1Br	none (no result: TLR4-MyD88 BLA, GRK2 inh, TMEM16A inh, TLR9-MyD88 block, TMEM16A act)
COC(=O)C1=C(C(=O)OC)[C@]2([C@@H]3CC=CCN[C@@H](Cc4ccccc4)C(=O)N3Cc3ccccc3)C=C[C@H]1O2	none (no result: TLR4-MyD88 BLA, GRK2 inh, TMEM16A inh)
